PLK1 PBD inh = PLK1 (human) polo-box domain binding inhibition; P53350; Plk1 PBD binding of FITC phosphopeptide, fluorescence polarization; Potency, µM, inactives show max response, negative = inhibition, most hits filed as inhibitors; actives 2.8% (n = 360,000); AID 720504; note: potency is the fitted concentration of half-maximal effect; series mostly up to about 57 µM; % is set by controls: 0 for no effect and ±100 for the full control effect; nearly all actives have a fitted effect of over 65% in size
Target sequence (P53350 whole entry, looked up, the tested form may be a part): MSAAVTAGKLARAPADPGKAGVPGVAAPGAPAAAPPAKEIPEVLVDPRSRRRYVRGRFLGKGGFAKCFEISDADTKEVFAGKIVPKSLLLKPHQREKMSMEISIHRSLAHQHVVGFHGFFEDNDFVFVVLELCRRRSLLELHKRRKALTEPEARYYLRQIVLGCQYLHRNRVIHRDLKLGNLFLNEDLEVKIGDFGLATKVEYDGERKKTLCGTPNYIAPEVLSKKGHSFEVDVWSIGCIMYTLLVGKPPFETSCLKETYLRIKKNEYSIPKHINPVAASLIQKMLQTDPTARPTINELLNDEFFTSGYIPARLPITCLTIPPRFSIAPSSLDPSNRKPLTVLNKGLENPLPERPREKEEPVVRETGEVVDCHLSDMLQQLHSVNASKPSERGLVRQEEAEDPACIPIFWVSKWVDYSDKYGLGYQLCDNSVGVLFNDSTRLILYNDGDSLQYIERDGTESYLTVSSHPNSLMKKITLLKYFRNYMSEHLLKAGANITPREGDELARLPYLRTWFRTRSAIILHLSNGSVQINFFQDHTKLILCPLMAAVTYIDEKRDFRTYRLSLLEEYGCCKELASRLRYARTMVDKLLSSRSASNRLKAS
PI5P4K alpha inh = PI5P4K alpha (human) kinase inhibition; max response, %; AID 652105; actives 1.2% (n = 330,000); P48426; PI5P4Kalpha enzyme, ADP-Glo luminescence, 60 min; hits give low values; active = max response of -50% or lower; inconclusive = between -30% and -50%; inactive = -30% or higher; note: value at the top dose of about 77 µM; % is set by controls: 0 for no effect and ±100 for the full control effect
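Controls without substrate or without enzyme flank wells where PI5P4Kalpha converts substrate using 5 microM ATP (final). Incubation lasts 60 minutes at room temperature; ADP formed is read by ADP-Glo luminescence.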
GCN5L2 inh = GCN5L2 (KAT2A) acetyltransferase inhibition; AID 504327; actives 0.21% (n = 390,000); GCN5L2 HAT assay, ThioGlo1 CoA-SH fluorescence; Q92830; Potency, µM (top dose mostly 58.9 µM), for the others: at the top dose activity change, negative = inhibition, usual class: inhibitors; note: potency is the fitted concentration of half-maximal effect; % is set by controls: 0 for no effect and ±100 for the full control effect
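Fluorescence readout, Ex340nm/Em540nm: ThioGlo1 (50uM final) reacts with free CoA thiol released as 20nM GCN5L2 acetylates H3(1-25) peptide (75uM) using acetyl-CoA (70uM). Compound and enzyme sat 15 min beforehand; 20 min room-temperature reaction.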
BAZ2B block = blocks human BAZ2B. AlphaScreen BAZ2B-H3K14Ac peptide displacement. actives 4.4% (n = 360,000). Potency, µM (doses to about 114 µM), for the others: top-dose activity change, negative = inhibition, usual class: inhibitors. Q9UIF8; note: potency is the fitted concentration of half-maximal effect; % is set by controls: 0 for no effect and ±100 for the full control effect; nearly all actives have a fitted effect of over 60% in size
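BAZ2B 50 nM plus b-H3(5-23)K14Ac 50 nM, PBS pH 7.4/0.01% Tween-20, 30 min RT; compound added (max 110 uM), 30 min RT; streptavidin donor/Ni-chelate acceptor beads 10 ug/mL final, 20 min dark; AlphaScreen read.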
HP1b chromo inh = HP1-beta chromodomain-methylated histone interaction inhibition; P83916; AlphaScreen HP1-beta / biotin-H3K9me3 peptide binding; Potency, µM (series often up to 114 µM), inactives show top-dose activity change, negative = inhibition, hits mostly inhibitors; actives 0.56% (n = 390,000); note: potency is the fitted concentration of half-maximal effect; nearly all actives have a fitted effect of over 70% in size
Target sequence (P83916 whole entry, looked up): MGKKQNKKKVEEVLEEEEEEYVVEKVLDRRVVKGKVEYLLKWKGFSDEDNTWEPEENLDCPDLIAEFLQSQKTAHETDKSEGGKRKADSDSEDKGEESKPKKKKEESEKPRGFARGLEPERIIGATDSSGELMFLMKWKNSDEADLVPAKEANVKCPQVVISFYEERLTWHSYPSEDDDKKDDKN
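AlphaScreen: HP1-beta (50 nM) preformed 30 min with biotin-H3(1-18)K9me3 peptide (50 nM) in PBS pH 7.4, 0.01% Tween-20. Compound added for 30 min at RT, then streptavidin donor/nickel chelate acceptor beads (10 ug/mL) for 30 min.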
JMJD2A Tudor = JMJD2A Tudor domain (human) inhibition; AlphaScreen JMJD2A-Tudor / H3K4me3 peptide binding; Potency, µM (series often up to 114 µM), without a hit: at the top dose activity change, negative = inhibition, usual class: inhibitors; actives 4.4% (n = 390,000); note: potency is the fitted concentration of half-maximal effect; % is set by controls: 0 for no effect and ±100 for the full control effect; nearly all actives have a fitted effect of over 50% in size
The depositor's hits bear a star; ? = inconclusive; / = no result given; [ ] = dose if it differs, or a comment. Only some compounds are listed: those with a hit (about 7% of all), similar ones and a draw of the others. Unless noted, calls come from the whole dose curve; as a rule, active = well fitted curve in the direction sought with a large enough effect; inconclusive = small, poorly fitted or top-dose-only effect, or another doubt; inactive = no such curve, though single readings can be large; an effect the other way counts as inactive or inconclusive.

SMILES	PLK1 PBD inh	PI5P4K alpha inh	GCN5L2 inh	BAZ2B block	HP1b chromo inh	JMJD2A Tudor
C[C@H]1CN([C@@H](C)CO)C(=O)c2c(c3ccccc3n2C)-c2ccccc2CO[C@H]1CN(C)C(=O)[C@@H]1CCCN1C	-10.4%	-2.5	/	/	/	/
COc1ccc(CN2C(=O)N(c3ccc(F)cc3)C(=O)C2CC(=O)Nc2ccccc2)cc1 (stereo not drawn)	/	/	-2.5%	-7.2%	21.8%	-10.3%
CC1CCc2c(sc3ncnc(SC(C)C(=O)NCC4CCCO4)c23)C1 (stereo not drawn)	-11.6%	-1.8	-16.3%	7.2%	-8.4%	-17.3%
Cc1ccc(C(=O)O)cc1-n1c(C)cc(C=O)c1C	-8.5%	-2.3	-3.5%	79.4µM*	14.5%	-30.5%
CN(C(=O)c1cccc(NC(=O)Cc2cccc([N+](=O)[O-])c2)c1)C1CCCC1	-11.0%	-9.4	0.7%	/	-1.8%	-27.5%
COc1ccc(C(=O)C2CCCN(C(=O)C3CCOCC3)C2)cc1OC (stereo not drawn)	3.2%	-0.8	-10.7%	-2.2%	69.5%	-5.4%
COc1ccc(S(=O)(=O)N2CCN(C)CC2)cc1	-5.4%	-0.2	-6.2%	-7.0%	25.2%	-21.3%
Cc1cccc(-c2nc(SCc3cc(=O)c4cccc(F)c4[nH]3)n[nH]2)c1	/	/	-7.1%	5.1%	34.2%[57 µM]	-22.1%
Nc1nc2ccccc2n1C(=O)c1ccc(F)cc1	-14.6%	-1.2	-2.1%	-19.4%	1.2%	-17.5%
O=C1OC2(c3ccccc31)c1cc(I)c(O)c(I)c1Oc1c2cc(I)c(O)c1I	/	/	8.91µM*	10µM*	/	/
Cc1cnc(NC(=O)CC(C)c2ccccc2)s1 (stereo not drawn)	-6.8%	-5.2	-5.7%	-0.7%	48.4%	-9.1%
COc1ccc(C(=O)c2ccccc2CN2C(=O)c3ccccc3C2=O)cc1	-9.9%	3.3	/	/	66.2%	4.2%
O=C1OCc2nc3cc4c(cc3c(-c3ccc(F)cc3)c21)OCO4	23.8µM*	-6.7	15.4%	-1.8%	4.6%	-17.8%
Cn1ccc2c([N+](=O)[O-])cccc2c1=O	29.9µM*	-15.2	-14.7%	-16.3%	-7.6%	-25.4%
CC(C(=O)Nc1ccc2c(c1)OCO2)c1ccc([N+](=O)[O-])cc1 (stereo not drawn)	-10.8%	-0.6	16.6%	6.5%	-9.1%	-33.2%
CNC(=O)C1CCN(Cc2cc3ccccc3n2Cc2cccc(C)c2)CC1	/	/	1.7%	?	-17.5%	-30.0%
CCCCOc1ccc(N=Nc2ccc(N)nc2N)cn1	-7.7%	5.5	-1.5%	13.9%	?	35.5µM*
COc1cccc(/C=C(/C#N)c2ccc(F)cc2)c1OCc1cccc(C(=O)O)c1	-13.4%	14.2	-4.9%	-3.0%	34.4%	-15.7%
O=C(c1cccc([N+](=O)[O-])c1)N1CCCC(C(=O)N2CCCCC2)C1 (stereo not drawn)	-0.2%	0.3	1.5%	-12.5%	25.6%	-15.0%
S=c1[nH]c2ccc3ccccc3c2[nH]1	-14.8%	-5.6	35.2%	?	25.4%	-16.0%
CCN(C(=O)COC(=O)C1=COCCO1)c1c(N)n(Cc2ccccc2)c(=O)[nH]c1=O	-2.1%	-6.2	2.1%	2.3%	22.9%	-11.0%
Cc1ccccc1S(=O)(=O)N1C(c2ccc(Cl)c(Cl)c2)CC=C(C(=O)O)C1c1cccc(Br)c1 (stereo not drawn)	23.8µM*	?	/	/	/	/
c1cncc(-c2nc(-c3ccc4c(c3)OCCO4)cs2)c1	1.3%	-3.1	8.4%	-2.4%	34.6%	1.4%
Brc1ccccc1OCCCCCN1CCOCC1	-5.5%	3.3	-3.5%	56.2µM*	?	4.47µM*
Nc1nc2ccccc2n1C(=O)c1ccccc1	2.7%	-4.1	-0.8%	79.4µM*	36.4%	-10.7%
SMILES	PLK1 PBD inh	PI5P4K alpha inh	GCN5L2 inh	BAZ2B block	HP1b chromo inh	JMJD2A Tudor
C=C(C)C(=O)Nc1cccc(C2=NOC3(C2)C[C@@H](C(N)=O)N(C(=O)CCCCC)C3)c1 (stereo partly drawn)	11.9µM*	?	0.7%	1.41µM*	1.58µM*	1.78µM*
CSc1ccccc1NC(=O)c1ccc(N2CCCC2=O)cc1	-4.6%	-1.3	-9.5%	9.4%	26.0%	-3.0%
O=C(O)c1cc(O)c2c(c1)C(=O)c1cc(O)cc(O)c1C2=O	?	-86.1*	-18.2%	50.1µM*	-37.9%	?
C=CCn1c(-c2cccc(S(=O)(=O)N3CCOCC3)c2)n[nH]c1=S	-2.1%	-14.7	-4.7%	4.4%	11.4%	7.08µM*
COCCCNC(CC(=O)Nc1ccc(OC)cc1OC)C(=O)O (stereo not drawn)	-2.2%	/	/	-8.2%	-18.7%	10µM*
COC(=O)/C=C\C(C#N)(C#N)N=Cc1ccc(OC)cc1	9.47µM*	1.5	/	/	14.6%	-21.5%
COc1ccc(N2C(=O)/C(=C/c3ccc([N+](=O)[O-])cc3)C=C2c2ccccc2)cc1	-10.4%	/	-0.8%	2.24µM*	3.16µM*	2.82µM*
O=C(OCCCOC(=O)c1cc[n+]([O-])cc1)c1cc[n+]([O-])cc1	-3.7%	1.9	1.3%	-9.7%	13.6%	-18.3%
O=C(CC(=O)Nc1ccc(Cl)cc1Cl)Nc1ccc(Cl)cc1Cl	29.9µM*	-4.9	25.5%	3.4%	10.3%	-18.2%
Cc1ccc(C)c(OC(=O)CSc2nnc(CNC(=O)c3ccccc3)o2)c1	/	/	-2.1%	-14.7%	55.8%	-19.9%
Cc1cccc(NC(=S)NCc2ccccn2)c1	?	-1.1	0.0%	-29.4%	32.7%	?
Cc1cccn2c(=O)c3cc(C#N)c(=N)n(CCN4CCOCC4)c3nc12	-26.8%	0.5	-3.4%	50.1µM*	0.6%	6.9%[11.4 µM]
CC(C)c1ccc(/C=C2\CC/C(=C\C=N\N(C)C)C2=O)cc1	-6.0%	-6.6	-10.6%	56.2µM*	-1.6%	?
CC1(C)CC(=O)c2cnc(N)nc2C1	26.7µM*	-17.8	-6.0%	-18.1%[57.1 µM]	-9.2%	?
O=C(Oc1cccnc1)c1cc(S(=O)(=O)N2CCCCC2)ccc1Cl	16.8µM*	-4.4	0.3%	2.8%	33.1%	31.0%
O=C(NC(=S)Nc1cccnc1Cl)c1ccco1	26.7µM*	?	-10.1%	-22.2%	?	-21.1%
C[C@H](NC(=O)OC(C)(C)C)c1nnc(SCc2c(F)cccc2Cl)o1	/	/	-8.4%	89.1µM*	45.1%	-3.7%
Cc1ccc(SCC(=O)N(C)C2CCS(=O)(=O)C2)cc1 (stereo not drawn)	-6.0%	-4.8	-3.2%	-21.4%	42.8%	5.5%
CCS(=O)(=O)c1ccc2c(c1)N(S(=O)(=O)c1ccc(C)cc1)CC(C(=O)O)O2 (stereo not drawn)	-10.7%	-12.9	-1.4%	89.1µM*	52.5%	-7.2%
CCCCN1C(=O)C(=O)N(CC(=O)c2ccc3c(c2)OCO3)C1=O	0.0%	-5.8	-1.0%	10.5%	17.1%	-4.1%
COc1ccc(C2=C(N3CCN(c4cccc(C)c4)C(C)C3)c3ccccc3C2=O)cc1 (stereo not drawn)	/	/	-6.9%	4.47µM*	?	7.08µM*
CCOC(=O)C1CCCN(C(=O)c2ccc3sccc3c2)CC1 (stereo not drawn)	0.4%	-0.3	/	/	/	/
COc1ccc(OC)c(/C=N/n2c(-c3n[nH]c4c3CCC4)n[nH]c2=S)c1	-18.1%	3.2	-4.7%	-5.5%	8.1%	6.31µM*

Screening data as filed in PubChem.
